The list is not random: actives were taken first. Their share in the collection is about 6.4%.
Gal4-VP16 FLuc: Gal4-VP16 reporter inhibition counter-screen. Drosophila S2 Gal4-VP16 UAS-luciferase, luminescence, 20 h. Potency, µM (series often up to 53.6 µM), without a hit: top-dose activity, negative = inhibition, most hits filed as inhibitors. 3.5% of 310,000 active. AID 2546;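 note: Gal4-VP16 expression switched on by copper sulfate through the metallothionein promoter; nearly all actives have a fitted effect of over 50% in size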
RORg inh: blocks mouse ROR gamma transcriptional activity; P51450; Drosophila S2 Gal4-RORgamma UAS-luciferase reporter, 20 h; Potency, µM (top dose mostly 53.6 µM), for the others: top-dose activity change, negative = inhibition, hits mostly inhibitors; 5.4% of 310,000 active; note: nearly all actives have a fitted effect of over 60% in size
Target sequence (P51450 whole entry, looked up, the tested form may be a part): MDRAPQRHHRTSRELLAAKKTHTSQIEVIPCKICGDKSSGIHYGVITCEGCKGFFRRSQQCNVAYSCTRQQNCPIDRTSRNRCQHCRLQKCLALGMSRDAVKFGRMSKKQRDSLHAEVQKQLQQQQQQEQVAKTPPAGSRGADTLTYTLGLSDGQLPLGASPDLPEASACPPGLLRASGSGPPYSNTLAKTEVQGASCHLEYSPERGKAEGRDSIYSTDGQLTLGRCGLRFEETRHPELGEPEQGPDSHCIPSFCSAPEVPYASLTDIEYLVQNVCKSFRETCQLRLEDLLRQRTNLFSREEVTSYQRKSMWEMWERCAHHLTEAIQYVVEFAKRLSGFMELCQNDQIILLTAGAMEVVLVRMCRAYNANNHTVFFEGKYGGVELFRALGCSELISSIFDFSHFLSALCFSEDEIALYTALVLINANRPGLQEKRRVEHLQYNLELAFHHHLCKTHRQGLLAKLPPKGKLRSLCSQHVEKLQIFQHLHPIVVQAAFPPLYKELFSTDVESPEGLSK
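Luminescence from a UAS-regulated Photinus luciferase reporter in stably transfected Drosophila Schneider cells is measured; decreased signal marks ROR gamma inhibition. Fusion expression is induced by 700 uM copper sulfate for 20 hr.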
KinaseGlo FLuc: blocks Kinase-Glo luciferase, a counter-screen artifact. Q27757. Kinase-Glo luciferase, ATP luminescence, 8 min. Potency, µM (doses to about 38.3 µM), for inactives: at the highest dose activity change, negative = inhibition, usual class: inhibitors. 0.28% of 200,000 active. AID 1379; note: nearly all actives have a fitted effect of over 60% in size
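Light output from Kinase-Glo luciferase with luciferin and 10 uM ATP in 50 mM imidazole pH 7.2, KCl, MgCl2, Tween 20, BSA; compound pin-delivered, 8-min ambient incubation, then luminescence read.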
Numbers without * were called inactive; ? = inconclusive; / = no result shown; [ ] = dose if it differs, or a comment. Calls come from the whole dose curve; as a rule, active = well fitted curve in the direction sought with a large enough effect; inconclusive = small, poorly fitted or top-dose-only effect, or another doubt; inactive = no such curve, though single readings can be large; an effect the other way counts as inactive or inconclusive. % is set by controls: 0 for no effect and ±100 for the full control effect; potency is the fitted concentration of half-maximal effect.

SMILES | Gal4-VP16 FLuc | RORg inh | KinaseGlo FLuc
Cc1ccc(C(=O)OC/C(O)=C(\C#N)c2nc3ccccc3[nH]2)cc1S(=O)(=O)N1CCOCC1 | ? | ? | -4%
COc1cc(NC(=S)N2CCN(c3ccccn3)CC2)cc(OC)c1 | ? | 11µM* | /
O=C(NNc1nc(Nc2ccccc2)nc(N2CCOCC2)n1)Nc1ccc(Cl)cc1 | 5.6µM* | 1.8µM* | -1%
C/C(=N\Nc1nc2ccccc2[nH]1)c1ccc(C)o1 | ? | 14µM* | -4%
Cc1ccc2nc(/C(C#N)=C\c3ccc(N4CCOCC4)o3)[nH]c2c1 | -1% | ? | -9%
CC(=O)NC1C(=O)N=C(SC(C)C(=O)Nc2cccc(Cl)c2)NC1=O (configuration not stated) | -4% | 14% | 0%
COc1cccc(NC(=O)CCC(=O)NCc2ccco2)c1 | 15% | 3% | -2%
Cc1cc(Nc2cccc(Cl)c2Cl)n2ncnc2n1 | ? | 13µM* | /
COc1ccccc1CNc1cc(-c2cccc(C#N)c2)ncn1 | 8% | 1% | /
O=c1oc2c(CN3CCN(CCO)CC3)c(O)ccc2cc1-c1ccccn1 | 11% | -4% | /
O=C(CNC(=O)c1ccc(Cl)cc1)NC(CO)c1ccccc1 (configuration not stated) | -23% | 13% | /
COC(=O)Cn1c(CCS(=O)(=O)c2ccc(Cl)cc2)nc2ccccc21 | 4% | 3.5µM* | -3%
CCOC(=O)c1nn(-c2ccccc2)c(C(=O)OCC)c1N | 2% | 1.3µM* | 2%
C=CCNC(=S)N/N=C(\C)c1ccccn1 | 0.11µM* | 0.028µM* | -2%
COc1ccc(-c2cc(=O)c3c(OC(C)=O)cc(OC(C)=O)cc3o2)cc1 | -26% | ? | -9%
CCCc1nc2ccccc2n1Cc1ccccc1OC | ? | 6.3µM* | 2%
COC(=O)/C=C1\S/C(=N/NC(=O)c2ccccc2)NC1=O | 11µM* | 11µM* | 17%
Cc1cnc(NC(=O)C2CC=CCC2)s1 (configuration not stated) | -1% | -32% | /
C/C(=N/NC(=O)CNC(=O)Cc1ccc(Cl)cc1)c1ccco1 | 4% | 20% | /
COc1ccc(CCC(=O)Nc2nc3ccccc3[nH]2)cc1OC | 9% | 0% | -1%
Cc1ccc(C(=O)N/N=C/c2ccc(-c3ccccc3[N+](=O)[O-])o2)cn1 | 1% | 18% | -1%
O=C(N/N=C/c1ccc([N+](=O)[O-])o1)C1CC1 | 4% | 7.9µM* | -1%
Cc1ccc2c(c1)sc(=NC(=O)C1CC1)n2C | -7% | -26% | /
Cc1ccc(N=c2oc3cc(O)ccc3cc2C(N)=O)cc1 | 0.89µM* | 0.89µM* | /
C=C(C)Cn1c(-c2ccncc2)n[nH]c1=S | -15% | 13µM* | 1%
SMILES | Gal4-VP16 FLuc | RORg inh | KinaseGlo FLuc
CCNC(=S)NNC(=O)c1ccccc1OC(F)F | ? | 4µM* | -5%
O=C(O)/C=C1\NC(=O)c2ccccc21 | -6% | -16% | 1%
Cc1cccc(-c2oc3ccc(-c4ccc5c(c4)OCO5)cc3c2/C=C/c2ccc(N)cc2)c1 | -7% | 1% | /
CCOc1ccc2nc(NC(=O)CSc3ccc(Cl)cc3)sc2c1 | ? | 11µM* | 1%
O=C(CN1C(=O)COc2ccccc21)N1CCOCC1 | -3% | 3% | /
COc1cc(NC(=S)NCCc2ccccc2)c(OC)cc1NC(=O)C(C)C | -28% | ? | /
CC(=O)Nc1ccc(NC(=S)NC(=O)c2ccc([N+](=O)[O-])cc2)cc1 | -3% | -13% | 0%
OB(O)c1ccc(Cl)s1 | 5% | -15% | -2%
COc1ccc(/C=N/NC(=O)c2nc(-c3ccccc3)n(-c3ccccc3)n2)cc1 | 3% | -4% | 3%
Cc1c(NC(=S)N/N=C/c2ccc([N+](=O)[O-])cc2O)c(=O)n(-c2ccccc2)n1C | 3% | -2% | /
CCNc1ncc2nc(-c3ccc(OC)cc3)c(=O)n(C)c2n1 | 18% | -10% | /
COc1ccc2nc(NC(=O)CSc3nnc(N)s3)sc2c1 | 1% | 13% | 0%
O=[N+]([O-])c1ccc(O)c(-c2nn[nH]n2)c1 | -24% | 10µM* | -1%
COc1ccc(-n2c(SCC#N)nc3ccccc3c2=O)cc1 | 12% | -10% | -1%
COc1ccc(-c2nc3nc(N)nn3cc2C)cc1F | -13% | 8% | 5%
Cc1ccc(NS(=O)(=O)c2ccc(C(=O)N3CCN(c4ncccn4)CC3)cc2)cc1 | 1.3µM* | -45% | 1%
CCS(=O)(=O)c1c([N+](=O)[O-])ncn1C | 10µM* | ? | 3%
CC(=O)N(Cc1ccc(F)cc1)C1=C(NCc2ccccc2)C(=O)c2ccccc2C1=O | ? | 13µM* | 17%
CSCCC(N)C(=O)O (configuration not stated) | -2% | 1% | 1%[39.9 µM]
COc1cc(C(=O)Nc2c(C(=O)O)[nH]c3ccc(Br)cc23)cc(OC)c1OC | -2% | -14% | /
C=C[C@@]1(C)CC(=O)[C@@]2(O)[C@@]3(C)[C@@H](O)CCC(C)(C)[C@@H]3[C@H](OC(=O)CCN(C)C)[C@H](OC(C)=O)[C@@]2(C)O1 | 2% | 3% | -1%
CN(CC1CCOCC1)C(=O)CC1C(=O)NCCN1Cc1cccc(C(F)(F)F)c1 (configuration not stated) | 3% | -15% | /
O=C(CN1C(=O)c2ccccc2S1(=O)=O)NCc1ccccc1Cl | 1% | 26% | 3%
CC(=O)N1CCC2(CC1)CN(C(=O)Nc1cccc(C#N)c1)C2 | ? | 3% | 1%
CC(C)COc1cccc(C(=O)NC(=S)Nc2cccc(NC(=O)c3ccccc3Cl)c2)c1 | 5.6µM* | 6.3µM* | 1%
SMILES | Gal4-VP16 FLuc | RORg inh | KinaseGlo FLuc
CCOC(=O)C(=N/O)/C(C)=N/NC(C)=O | 6%[10 µM] | -42% | -2%
CN(C)C(=O)NC1CCCCCCC1 | -8% | -4% | /
CCOC(=O)[C@@H]1[C@H]2COc3cc(OC)ccc3[C@@H]2N2C(=O)N(c3ccc(OC)cc3)C(=O)[C@]12C | 1% | 2% | /
Cc1ccc(Cn2cnc3ccccc32)cc1C | ? | 10µM* | -1%
COc1cccc(-c2c(C(=O)N/N=C(\C)COc3ccccc3)nnn2-c2nonc2N)c1 | -1% | -6% | /
CC(C(=O)NCCc1ccc(F)cc1)N1CCN(Cc2ccccc2)CC1 (configuration not stated) | -5%[10 µM] | 22% | 0%
N#CC1=C(N)NC(=S)C(C(N)=O)C1c1ccc([N+](=O)[O-])cc1 (configuration not stated) | 13µM* | ? | -1%
COc1cc([N+](=O)[O-])cc(/C=N/NC(=O)C(C)Nc2cccc3ccccc23)c1O (configuration not stated) | 0.5µM* | 0.4µM* | -1%
CCNC(=O)COC(=O)c1cc(-c2ccc(OC)cc2)nc2ccccc12 | -20% | -1% | -26%
N/C(=N\OC(=O)c1cccs1)c1cccc(Br)c1 | -14% | -1% | ?
Cc1cccc(N2CCN(C(=O)c3ccc4c(c3)NC(=O)C(CSCc3cccc(F)c3)N4)CC2)c1C (configuration not stated) | 6% | 7% | /
CO[C@H]1/C=C/O[C@@]2(C)Oc3c(C)c(O)c4c(O)c(c(/C=N/N5CCN(C)CC5)c(O)c4c3C2=O)NC(=O)/C(C)=C\C=C\[C@H](C)[C@H](O)[C@@H](C)[C@@H](O)[C@@H](C)[C@H](OC(C)=O)[C@@H]1C | -5% | 9% | /
CC(OC(=O)c1cccc(-n2cnnn2)c1)C(=O)N(C)c1ccccc1 (configuration not stated) | 2% | -7% | /
